The values below come from PubChem BioAssay (NCI).

This is part of a sample that, as a whole, favours compounds with a hit. Of some 83,000 tested, about 20% had one in any assay.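 Activity criterion: percent growth below 10, measured after cells in 96-well plates were exposed to a single compound concentration for 48 hours.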 Calls of active or inactive are those of the source.

In the assay the test system is OVCAR-5 ovarian. The assay can be described thus: NCI-60 one-dose screen, 48 h (100 = growth as untreated, 0 = no growth, -100 = all killed). The note with it: 10 µM unless noted.
Take `ClC(Cl)c1nc(-c2cccs2)n2nc(-c3ccccc3)cc2n1`: the growth is -8.51% (active). The figure for `O=C(COc1ccc(C2SCC(=O)N2c2ccccc2)cc1)c1ccccc1` (centres undefined) is 104% (inactive); for `c1ccc(-c2n(Cc3ccc4ccccc4c3)c3c4ccccc4c4ccccc4c3[n+]2Cc2ccc3ccccc3c2)cc1` it is -90.3% (active). The figure for `O=C1[C@@H]2Cc3c([nH]c4ccccc34)[C@H](c3c(Cl)cccc3Cl)N2C(=O)CN1C1CCN(Cc2c(F)cccc2F)CC1` is 92.4% (inactive); for `NCCN1CCN(c2nc(-c3ccccc3)nc3nc(-c4ccccc4)oc23)CC1` it is -82.9% (active); for `C/C(=C(/C)C1CC1CCN(C(=O)c1ccccn1)S(=O)(=O)c1ccc(C)cc1)C1CCCCC1` (centres undefined) it is 93.1% (inactive).

With `Cc1nn(-c2ccccc2)cc1/C=N/Nc1nc(Nc2ccccc2)nc(Nc2ccc(S(N)(=O)=O)cc2)n1`, the growth is -13.2% (active). Take `Brc1cccc(/C=N/Nc2nc(N/N=C/c3cccc(Br)c3)nc(N3CCOCC3)n2)c1`: the growth was 72.4% (inactive).

With `COc1cc(/C=C2\SC(=O)NC2=O)ccc1OCC(=O)Nc1ccc(C(=O)/C=C/c2cc3ccccc3nc2Cl)cc1`, the growth was 109% (inactive).

With `O=c1oc2ccc(-c3ccc(F)cc3F)cc2c(=O)n1-c1ccc(F)c(F)c1`, the growth was 12.9% (inactive). The same measure for `CC[C@@](C)(NC(=O)C(C)(C)NC(=O)[C@@H](NC(=O)[C@@H]1CCCN1C(=O)C(C)(C)NC(=O)[C@H](CC(C)C)NC(=O)CNC(=O)C(C)(C)NC(=O)[C@@H](NC(=O)C(C)(C)NC(=O)[C@H](CCC(N)=O)NC(=O)[C@H](C)NC(=O)C(C)(C)NC(=O)[C@H](C)NC(=O)C(C)(C)NC(=O)[C@@H]1CCCN1C(=O)C(C)(C)NC(C)=O)C(C)C)C(C)C)C(=O)N[C@@H](CCC(N)=O)C(=O)N[C@@H](CCC(N)=O)C(=O)N[C@H](CO)Cc1ccccc1`: 44.9% [4.25 µM] (inactive); for `O=C(/C=C/c1cn(-c2ccccc2)nc1-c1ccc(Cl)cc1)c1cc2ccccc2oc1=O`: 98% (inactive); for `CCN1C(=O)N(CC)C2SC(N/N=C/c3ccc(OC)cc3)=NC21` (centres undefined): 36.8% (inactive). As to `O=C(O)c1ccc(-n2cc(CNc3ccc(F)cc3)c(-c3ccc(C(F)(F)F)cc3)n2)cc1`, the growth is 106% (inactive).

On to `COc1cc(/C=C/C(=O)c2ccc(NC(=O)COc3cccc4cccnc34)cc2)cc(OC)c1OC`, for which the growth was 128% (inactive). The same measure for `COc1cc(CNC(=O)Cc2ccccc2[N+](=O)[O-])ccc1OCC(=O)NO`: 104% (inactive); for `Oc1ccc(CSc2nnc(-c3cnccn3)o2)c2cccnc12`: 36.9% (inactive); for `O=C(NCCCNc1cc(-c2cn(-c3ccccc3)nc2-c2cccc(O)c2)ccn1)Nc1ccc(F)cc1`: 37.8% (inactive).

For `COc1ccc(-c2nn(-c3ccccc3)cc2/C=C/C(=O)c2ccc(NC(=O)CCCCCCC(=O)NO)cc2)cc1`, the growth was 108% (inactive). The figure for `O=C1[C@H]2Cc3c([nH]c4ccccc34)[C@@H](c3c(Cl)cccc3Cl)N2C(=O)CN1C1CCN(Cc2ccccc2)CC1` is 107% (inactive); for `COc1cccc(/C=C/C(=O)c2ccc(NC(=O)COc3cccc4cccnc34)cc2)c1` it is 103% (inactive); for `CCCC(=O)NC(c1cccnc1)c1cc(Cl)c2cccnc2c1O` (centres undefined) it is 55.6% (inactive). As for `C/C(=N/Nc1nc(N/N=C(/C)c2ccc([N+](=O)[O-])cc2)nc(N2CCOCC2)n1)c1ccc([N+](=O)[O-])cc1`, the growth is 95.5% (inactive). The same measure for `Oc1ccc(CSc2nnc(-c3cnccn3)n2-c2ccccc2)c2cccnc12`: 50.3% (inactive); for `CCOC(=O)C1=C(C)Nc2nc3ccccc3n2C1c1ccccc1` (centres undefined): 104% (inactive); for `Oc1ccc(CSc2nnc(-c3ccc(Br)cc3)o2)c2cccnc12`: 89.6% (inactive). The same measure for `CNC(=O)c1cc(N2CCc3cc(NC(=O)Nc4ccc(Cl)c(Cl)c4)ccc32)ccn1`: 96.8% (inactive); for `COc1cc2cc(Oc3ccc(NC(=O)Nc4cc(C(F)(F)F)cc(C(F)(F)F)c4)cc3)c(C)nc2cc1OCCN(C)C`: 109% (inactive); for `Cc1cc(O)c(=O)cc2c1C[C@H]1CC(C)(C)/C=C/C[C@]3(C)Oc4cc(=O)c(O)cc(C)c4C[C@H]3C[C@H](O)[C@@]1(C)O2`: 26.9% (inactive). With `COc1ccc(-c2nnc(SCc3ccc(O)c4ncccc34)n2-c2ccccc2)cc1`, the growth is 53.3% (inactive). On to `O=C(CCCCCCN1CC(=O)N2[C@@H](c3ccc(Cl)c(F)c3)c3[nH]c4ccccc4c3C[C@H]2C1=O)NO`, for which the growth is 87.6% (inactive). In the case of `Oc1ccc(CSc2nnc(-c3ccccc3)n2-c2ccccc2)c2cccnc12`, the growth was 43.7% (inactive). The figure for `Cc1ccc(NC(=O)c2ccc(CN3CCN(C)CC3)c(C(F)(F)F)c2)cc1Oc1ccc(-c2[nH]nc3ncnc(N)c23)cc1` is 95.3% (inactive); for `CC(c1ccccc1)N1C(=O)/C(=C/c2csc(C#N)n2)SC1=S` (centres undefined) it is 107% (inactive). The same measure for `O=C(COc1ccc(C2SCC(=O)N2c2ccc(F)cc2)cc1)c1ccccc1` (centres undefined): 107% (inactive); for `COc1ccc(-c2nnc(SCc3ccc(O)c4ncccc34)o2)cc1`: 88.4% (inactive).

Consider `O=c1[nH]c(CNc2ccc(NCc3c(-c4ccccc4)no[n+]3[O-])cc2)nc2c1cnn2-c1ccccc1`, for which the growth was 109% (inactive). Turning to `COc1ccc(N)cc1C(=O)Nc1cccc(-c2cc(=O)c3c(OC)c(OC)c(OC)cc3o2)c1`, the growth is 94.8% (inactive). The figure for `CCCC(=O)NC(c1cccnc1)c1cc(C(C)=O)c2cccnc2c1O` (centres undefined) is 40% (inactive).
